The whole screen tested about 340,000 compounds, of which about 2,100 (0.62%) were called active.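 The calls were made as follows: active = first-screen hits whose inhibition reached a set limit at any dose in the follow-up dose series; inconclusive = inhibition above the set first-screen limit but never retested; inactive = the rest.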 Not all results are given here. Measured potencies and affinities stand elsewhere.
target: Rac GTPase-activating protein 1 (Homo sapiens) (UniProt Q9H0H5); assay: MgcRacGAP GTPase-activating activity inhibitors, confirmation, biochemical, ADP Hunter fluorescence, primary and confirmatory (AID 624330); conditions: MgcRacGAP-stimulated Rac1 GTP hydrolysis, at 30 µM, stronger effect = higher value, GST-tagged Rac1 F28L mutant substrate;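 also: fluorescence reports GDP produced by GAP-driven GTP hydrolysis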
Sequence (Q9H0H5 whole entry, looked up): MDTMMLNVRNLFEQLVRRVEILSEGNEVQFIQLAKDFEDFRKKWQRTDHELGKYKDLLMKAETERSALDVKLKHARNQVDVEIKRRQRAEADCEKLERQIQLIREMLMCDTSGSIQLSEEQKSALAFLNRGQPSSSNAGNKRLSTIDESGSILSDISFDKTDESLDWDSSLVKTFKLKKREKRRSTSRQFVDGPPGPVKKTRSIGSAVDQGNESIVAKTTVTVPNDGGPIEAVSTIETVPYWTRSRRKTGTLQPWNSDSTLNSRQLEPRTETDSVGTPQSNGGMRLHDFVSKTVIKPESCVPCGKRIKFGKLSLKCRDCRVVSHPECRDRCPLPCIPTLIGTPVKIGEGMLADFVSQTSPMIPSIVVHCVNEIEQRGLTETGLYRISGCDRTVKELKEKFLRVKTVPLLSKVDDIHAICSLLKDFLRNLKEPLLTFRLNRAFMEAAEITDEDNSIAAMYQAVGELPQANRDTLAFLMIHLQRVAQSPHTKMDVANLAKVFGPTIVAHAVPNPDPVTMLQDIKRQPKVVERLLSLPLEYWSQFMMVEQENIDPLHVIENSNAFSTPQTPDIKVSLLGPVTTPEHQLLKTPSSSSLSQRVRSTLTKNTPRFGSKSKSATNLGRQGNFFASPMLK

inhibition, inactive:
CN(CC(=O)Nc1ccc(F)cc1)C(=O)COC(=O)CCN1C(=O)C2CC=CCC2C1=O (centres undefined) 2.06%
O=C(CSc1nc(=O)n(CCN2CCOCC2)c2c1CCCC2)Nc1ccc([N+](=O)[O-])cc1 -4.11%
COc1ccc(NC(=O)NNC(=O)C(C)Oc2ccc3ccccc3c2)cc1OC (centres undefined) 12.5%
CCn1c(=O)c2c3c(sc2n(C)c1=O)CCC3 10.3%
CCn1c(=O)c2c3c(sc2n2cnnc12)CCC3 4.61%
c1ccc(CN2CCC3CC2c2cc(N4CCOCC4)ccc23)cc1 (centres undefined) 11.4%
O=C1OCC2=C1C(c1ccc(F)cc1)Sc1ccccc1N2 (centres undefined) -0.0633%
CCOC(=O)c1c(OCC)[nH]c2ccc(O)cc12 7.01%
CCOC(=O)c1c(C)[nH]c2c1cc(O)c1ccccc12 13.6%
CS(=O)(=O)N1CCN(c2ccc(NC(=O)CSc3ccc(Cl)cc3)cc2)CC1 3.35%
CCN1/C(=C/c2ccc3cc(C)cc(C)c3[n+]2CC)Sc2cc(C)ccc21 24.3%
CCN1/C(=C/c2ccc3cc(C)ccc3[n+]2CC)Sc2ccc3sccc3c21 6.5%
CCN1/C(=C/c2ccc3cccc(C)c3[n+]2CC)Sc2ccccc21 17.8%
CCN1/C(=C/c2ccc3ccccc3[n+]2CCCS(=O)(=O)[O-])C=Cc2cc(C)ccc21 5.54%
C=CC[n+]1c(/C=C2\C=Cc3cc(C)ccc3N2CC)ccc2ccccc21 17.6%
CCN1/C(=C\c2ccc3cc(C)ccc3[n+]2CC)Sc2cc(C)c(C)cc21 5.51%
CCN1/C(=C/c2ccc3cc(C)ccc3[n+]2CC)Sc2cc(C)c(C)cc21 15.9%
Cc1ccc2c(c1)S/C(=C\c1cccc[n+]1C)N2CCO 4.89%
Cc1ccc2nc(SCC(=O)Nc3ccccc3F)nc(=O)n2c1 3.36%
Cc1ccc(N(CC(=O)NCc2ccco2)C(=O)CCC(=O)Nc2ccccn2)c(C)c1 10.2%
CS(=O)(=O)N(CC(=O)N/N=C/c1cccs1)c1cccc(Cl)c1Cl 11.9%
NS(=O)(=O)c1ccc(CNC(=O)Cc2ccc(S(=O)(=O)N3CCOCC3)s2)cc1 9.4%
C/C(=N\NC(=O)c1c[nH]c2ccccc12)c1ccc2c(c1)OCO2 12.8%
Fc1ccccc1/C=N/N1CCN(Cc2ccccc2Cl)CC1 -7.94%
CCN(CC)S(=O)(=O)c1ccc(NC(=O)c2cccc3c2C(=O)N(CCOC)C3)cc1 8.69%
Cc1ccccc1N1C(=O)C(Cl)=C(N2CCCCCC2)C1=O -5.76%
CN1CCN(C2=C(Cl)C(=O)c3ccccc3C2=O)CC1 12.8%
COC(=O)[C@]1(Cc2ccccc2)N[C@H](CN(C)C(=O)c2ccc(F)cc2)[C@@H]2C(=O)N(C)C(=O)[C@@H]21 1.31%
Cc1c2ccccc2c(C)c2c1ccc1ccccc12 0.81%
CCCCC[n+]1cccc2c3ccccc3ccc21 16.4%
O=C(Nc1cccc2ccccc12)N1CCOCC1 -1.28%
O=C(Cc1cccs1)Nc1nncs1 0.97%
CCOC(=O)N1CCN(C(=O)c2ccc3c(=O)n(CCc4ccccc4)c(=S)[nH]c3c2)CC1 5.18%
Cc1ccc(Cl)cc1N1CCN(C(=O)Cn2ccc3ccccc3c2=O)CC1 4.81%
CCOc1ccc(CCNC(=O)C2CCN(c3nnc(-n4cccc4)s3)CC2)cc1 -0.04%
CCN1CCN(CCCNC(=O)C2CCN(c3nnc(-n4cccc4)s3)CC2)CC1 16.4%
CCOCC(=O)Nc1ccc(-c2cn3cccnc3n2)cc1 1.23%
CCCCn1nc(C(=O)Nc2cc(C(F)(F)F)ccc2N2CCOCC2)ccc1=O 4.58%
O=C(CSc1nnnn1-c1cccc2ccccc12)Nc1ccc(N2CCOCC2)c(Cl)c1 -5.56%
CCOc1ccc(N=Cc2c(O)cc(C)oc2=O)cc1 30%
Cc1cccc(N=Cc2c(O)cc(C)oc2=O)c1 5.21%
CC1Cc2ccccc2N1C(=O)COc1nc2ccccc2nc1N1CCOCC1 (centres undefined) 0.29%
Cc1ccccc1N=C/C=C1\N(C)c2ccccc2C1(C)C 4.55%
CN1/C(=C/C=N/NC(=O)c2ccc([N+](=O)[O-])cc2)C(C)(C)c2ccccc21 2.66%
CN1/C(=C\C=N\O)C(C)(C)c2ccccc21 15.1%
CN1/C(=C\C=Nc2ccc3ccccc3c2)C(C)(C)c2ccccc21 12.2%
CN1/C(=C\C=N\NC(=O)c2cccnc2)C(C)(C)c2ccccc21 4.5%
CO/N=C/C=C1/N(C)c2ccccc2C1(C)C 6.44%
COC(=O)CCCCC(=O)C1C(=O)CC(C)(C)C(C(=O)OC)C1=O (centres undefined) 2.31%
CC1(C2CC(C(F)(F)F)n3nc(C(=O)O)cc3N2)CC1 (centres undefined) 5.89%
O=C(Nc1ccc(C(=O)N2CCCCC2)cc1)c1ccccc1Br 3.41%
COc1ccc(/C=C/C(=O)Oc2ccc(/C=N/NC(=O)c3ccccc3)cc2)cc1OC 3.85%
O=C(CN1CCN(Cc2ccccc2)CC1)N/N=C/c1cccs1 2.1%
N/C(Cc1ccc([N+](=O)[O-])cc1)=N\OC(=O)C(c1ccccc1)c1ccccc1 8.53%
NC(CSCc1ccccc1Cl)C(=O)O (centres undefined) -0.96%
CCc1ccc(OCC(=O)N2CC(C(N)=O)Oc3ccccc32)cc1 (centres undefined) 4.28%
COc1ccc(/C=C(\C#N)C(=O)c2c(C)[nH]c3ccccc23)cc1OC 10.7%
COc1cc(/C=C(\C#N)c2nc3ccccc3[nH]2)cc(Br)c1OCc1ccc(F)cc1 6.53%
Cc1ccc2nc(/C(C#N)=C/c3ccccc3C(=O)O)[nH]c2c1 16%
COc1cc(/C=C(/C#N)c2nc3ccccc3c(=O)[nH]2)ccc1O 19.3%
COc1cc(/C=C(\C#N)C(=O)c2c(C)[nH]c3ccccc23)cc(OC)c1OC 15.4%
Cc1cc2nc(/C(C#N)=C/c3ccncc3)[nH]c2cc1C 10.2%
COc1ccc(/C=C(\C#N)c2nc3ccccc3[nH]2)cc1O 18.2%
COc1cc(/C=C(\C#N)c2nc3ccccc3[nH]2)cc(Br)c1OCc1ccccc1 6.48%

Reference: PubChem BioAssay AID624330 (Southern Research Specialized Biocontainment Screening …, 2012)
